TDP1 cell noCPT – qHTS for Inhibitors of human tyrosyl-DNA phosphodiesterase 1 (TDP1): qHTS in cells in absence of CPT | Potency, µM (titrated, usually from 46.2 µM), without a hit: top-dose activity change, negative = growth inhibition, usual class: inhibitors | actives 15% (n = 420,000) | AID 686978, 2013 | DT40 Tdp1-/- hTDP1 cells, no CPT, ATP luminescence, 48 h; further: potency means the concentration at half of the fitted maximal effect; nearly all actives have a fitted effect of over 55% in size
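Growth of hTDP1-complemented DT40 Tdp1-knockout cells is measured by ATP luminescence after at least 48 hr compound exposure at 37 °C, with DMSO substituting for the 20 nM CPT used in the parallel screen.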
IL1B secr inh – inflammasome signaling inhibition, IL-1 beta readout; actives 4.7% (n = 360,000); activity change, % at 57.5 µM; THP-1 LPS/ATP IL-1B secretion, AlphaLISA, 16 h; stronger effect = lower value; in the data active means activity change below about -50%; inconclusive means mostly about -30% to -49%
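Secreted IL-1B measured by AlphaLISA bead assay after 16 h compound exposure of THP-1 cells; compounds (final up to 57.5 uM) added 1 h before LPS (250 ng/mL) and ATP (1.25 mM) stimulation; lower signal means less secretion.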
ELG1 DNA repair – inhibitors of ELG1-dependent DNA repair in HEK293T cells | HEK293T ELG1-luciferase reporter, luminescence, 16 h; DNA damage induced by 5-fluorouridine | actives 2.3% (n = 330,000) | Potency, µM (series often up to 46.1 µM), for the others: at the top dose activity change, negative = inhibition, most hits filed as inhibitors; further: potency means the concentration at half of the fitted maximal effect; nearly all actives have a fitted effect of over 55% in size
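Cells (2,000 per well) received 5-fluorouridine plus test compound or DMSO and were incubated 16 hr at 37 °C, 5% CO2. Luciferase activity was read by luminescence 30 min after ONE-Glo addition; signal suppression marked inhibition of damage-induced ELG1 function.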
HT1080 IDH1KD tx – kills HT-1080 cells with IDH1 knockdown; HT-1080 IDH1 knockdown viability, ATP luminescence, 48 h; Potency, µM (top dose mostly 46.1 µM), for inactives: top-dose activity, negative = toxicity, usual class: cytotoxic; actives 2% (n = 360,000); AID 686971;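 further: potency means the concentration at half of the fitted maximal effect; 0% = DMSO wells and -100% = cell-free medium wells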
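After a 2 h attachment period, IDH1KD HT-1080 cells took pin-transferred compound for 48 h at 37 °C; ATP-based luminescence after 10 min room-temperature reagent incubation reported viability.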
HT1080NT lethal – kills 2HG-producing HT-1080-NT fibrosarcoma cells. HT-1080-NT fibrosarcoma viability, CellTiter-Glo ATP luminescence, 48 h. actives 1.6% (n = 360,000). Potency, µM (titrated, usually from 46.1 µM), for the others: at the top dose activity, negative = less viability, hits mostly cytotoxic;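 further: NT is the 2HG producing partner of a matched IDH1 knockdown line; potency means the concentration at half of the fitted maximal effect; 0% = DMSO-treated cells and -100% = media-only wells without cells; nearly all actives have a fitted effect of over 55% in size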
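Luminescent CellTiter-Glo readout after 48 hours of compound exposure at 37 degrees C defined viability of HT-1080-NT cells. Activity was normalized to DMSO wells and cell-free media wells; concentration-response curves were fitted and assigned curve classes.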
TDP1 cell CPT – DT40-hTDP1 cell growth loss with CPT | chicken DT40 Tdp1-/-;hTDP1 cells + 20 nM CPT, ATP luminescence, 48 h | Potency, µM (series often up to 46.2 µM), without a hit: top-dose activity change, negative = growth inhibition, usual class: inhibitors | actives 12% (n = 420,000); further: potency means the concentration at half of the fitted maximal effect; nearly all actives have a fitted effect of over 55% in size
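Cell growth measured by CellTiter-Glo luminescence after a minimum 48 h, 37 C compound exposure with 20 nM CPT in Tdp1-knockout DT40 cells stably expressing hTDP1, seeded 400/well; qHTS titration format.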
* marks the source's active call; other numbers are inactive results; u = inconclusive; x = no result given. Rows were chosen to be rich in hits. Some 19% of all compounds tested hit in one or more screens of this group. Unless noted, the call rests on the fitted dose curve; in most records, active means well fitted curve in the direction sought with a large enough effect; inconclusive means small, poorly fitted or top-dose-only effect, or another doubt; inactive means no such curve, though single readings can be large; an effect the other way counts as inactive or inconclusive. Unless noted, on the % scale 0 is the no-effect control and ±100 the full control effect.

SMILES	TDP1 cell noCPT	IL1B secr inh	ELG1 DNA repair	HT1080 IDH1KD tx	HT1080NT lethal	TDP1 cell CPT
NC(=O)CC(NC(=O)Cc1ccc(Br)cc1)c1ccc(N2CCC(N3CCCC3)CC2)c([N+](=O)[O-])c1 (stereo not drawn)	-16%	5	25%	-2%	4%	-5%
COc1cc(OC)c(NC(=O)CCNS(=O)(=O)c2ccc3c(c2)CC(C)N3C(C)=O)cc1Cl (stereo not drawn)	22%	107	-1%	7%	4%	19%
Cc1cc(Nc2ccccc2Cl)c2ccccc2n1	13µM*	-96*	x	-4%	-10%	23µM*
CC(C)(C)c1ccc2cccc(F)c2n1	2%	42	x	18%	18%	-21%
CC(NC(=O)C1CCC1)c1ccc(Cl)cc1 (stereo not drawn)	-3%	21	3%	16%	13%	7%
CC(=O)c1ccc(OCc2cc(C(=O)N(C)C(C)c3nccs3)no2)cc1 (stereo not drawn)	u	21	u	-8%	-3%	16µM*
COc1ccc(-n2nc(C(=O)NCC(=O)Nc3cc(OC)c(OC)c(OC)c3)c3ccccc3c2=O)cc1OC	u	72	2.3µM*	-1%	u	4%
CCOC(=O)[C@@H]1[C@H]2COc3ccc(Br)cc3[C@@H]2N2C(=O)N(c3ccc(C(F)(F)F)cc3)C(=O)[C@]12C	16µM*	-9	-5%	6%	-4%	u
O=c1[nH]c(C2CCN(S(=O)(=O)c3ccc(C(F)(F)F)cc3)CC2)nc2c1nnn2Cc1ccccc1	u	-71*	u	0%	-5%	u
CCn1c(C(=O)Nc2ccccc2C(=O)OC)cc2sc(Cl)cc21	-16%	x	x	x	x	0%
O=C(Nc1ccc(Cl)c(Cl)c1)OCCNC(=O)c1ccncc1	23µM*	-10	-8%	-22%	-21%	u
C/C(=N\NC(=S)NCc1ccccc1)c1ccc(C)o1	5.2µM*	-4	15%	-5%	2%	u
CC1(C(=O)Nc2cccnc2)Cc2c(-c3ccc4c(c3)OCO4)ccnc2O1 (stereo not drawn)	u	-22	x	-29%	-19%	-76%
CCOc1ccc2oc(C(=O)OCC(=O)NC3CC3)c(C)c2c1	-1%	12	3%	6%	8%	-8%
CCOC(=O)c1c(-c2ccc(OC)c(OC)c2)csc1NC(=O)C1CCCO1 (stereo not drawn)	u	-67*	u	-5%	-20%	u
COc1ccc(CCNC(=O)CSc2nc3[nH]ncc3c(=O)n2-c2ccc(C)c(Cl)c2)cc1OC	-7%	-4	u	-1%	-1%	-11%
CC(=O)Nc1cc(-c2ccc(CO)cc2)cn2c(-c3ccc(F)cc3)cnc12	16µM*	u	x	0%	-12%	16µM*
COc1ccc(-c2noc(CC(=O)Nc3ccc(Br)cc3C)n2)cc1	-4%	x	x	x	x	10%
CCOc1ccccc1C(=O)NC1CCN(Cc2ccccc2)CC1	-5%	9	2%	6%	17%	1%
COC(=O)c1ccc(-c2ccc(/C=N/NC(=O)CC3(C)OCCCO3)o2)cc1	u	-13	u	22%	13%	-10%
CCOc1ccccc1CNC(=O)c1nn(C)c2c1CS(=O)(=O)c1ccccc1-2	u	5	16µM*	-1%	3%	18µM*
O=C(N/N=C/c1ccncc1)c1nc(-c2ccccc2)n2c1CCCCC2	7.3µM*	u	-12%	-5%	2%	7.3µM*
Cc1ccc(C2CC(=O)C=C(NCC(C)C)C2)cc1 (stereo not drawn)	21µM*	-22	-7%	-5%	-1%	u
O=C(C1CCC(CNS(=O)(=O)c2cccs2)CC1)N1CCCCC1 (stereo not drawn)	u	11	-17%	1%	-2%	-14%
Cc1cc(C)cc(-n2c(C)cc(C(=O)C(=O)Nc3ccccc3F)c2C)c1	1%	x	x	x	x	3%
SMILES	TDP1 cell noCPT	IL1B secr inh	ELG1 DNA repair	HT1080 IDH1KD tx	HT1080NT lethal	TDP1 cell CPT
c1cncc(CNc2ccc3c(c2)OCO3)c1	-19%	-8	14%	-3%	1%	-82%
Cc1ccc(NC(=O)Cn2cc(C=O)c3ccccc32)cc1	-24%	65	-14%	0%	-15%	u
Cc1cccn2c(=O)c(C=NCCO)c(Nc3ccc(Cl)cc3)nc12	x	x	-6%	x	x	x
CC(=O)N1SC(N)=NC1c1ccccc1 (stereo not drawn)	-12%	6	-6%	16%	14%	4%
Cn1c(=O)c2c(-c3ccccc3Cl)n(Cc3ccc(Cl)cc3)cc2n(C)c1=O	6.5µM*	x	x	x	x	8.2µM*
Cc1cccc(OCc2cc(=O)n3c(-c4ccccc4)csc3n2)c1C	-41%	x	x	x	x	-12%
COc1ccc(S(=O)(=O)N(CCc2ccccc2)CC(=O)Nc2ccc(C)c(C)c2)cc1OC	16µM*	x	x	x	x	15µM*
Cc1cc(O)c(C(C)C)cc1N=Cc1ccc([N+](=O)[O-])cc1	16µM*	0	x	0%	0%	7.3µM*
COc1ccc(CN2CCOCCOCCN(Cc3ccc(OC)cc3)CCOCCOCC2)cc1	29µM*	-25	-5%	-18%	-24%	u
Cc1ccc(S(=O)(=O)N2CCN(c3nc(-c4cscn4)nc4ccccc34)CC2)cc1	u	x	x	1%	-16%	u
COc1ccc(-c2c(-c3ccc4c(c3)OCO4)noc2-c2ccsc2)cn1	14µM*	x	x	x	x	13µM*
Cc1cc(C)nc(NC(N)=NC2CCCCC2)n1	12µM*	-6	u	-27%	0%	15µM*
CC(=O)Nc1ccc(SCC(=O)c2c(N)n(Cc3ccccc3)c(=O)n(C)c2=O)cc1	8.2µM*	36	u	5%	-1%	u
